Laboratory results: publication PMC7826789 (International Journal of Molecular Sciences, 2021)

What follows are compounds tested on NLK.
With Fc1ccc(-c2nn3ccccc3c2-c2ccncc2)cc1 [GW434756X] the Kinases covered was “NLK”.
For O=C(O)/C=C/C(=O)O.OCCCNc1nccc(-c2c(-c3ccc(F)cc3)nn3cc(C(F)(F)F)ccc23)n1 [GW569293E], the Kinases covered was “NLK”.
In the case of O=C(Nc1n[nH]c2cc(-c3cccc(F)c3)ccc12)C1CC1 [SB-735464], the Kinases covered is reported as “NLK”.

What follows are compounds tested on NTRK1.
With Nc1ncnc2occ(-c3ccc(NC(=O)Nc4cc(C(F)(F)F)ccc4F)cc3)c12 [GW770249X] the Kinases covered was “NTRK1”.
In the case of Cc1cn(-c2cc(NC(=O)c3ccc4c(c3)CN(c3cncnc3)C[C@@H]4C)cc(C(F)(F)F)c2)cn1 [D2202-1], the Kinases covered is reported as “NTRK1”.
For COc1ccccc1-c1cc(/C=C2\C(=O)Nc3ncc(Br)cc32)cc(Br)c1O [GW442130X], the Kinases covered was “NTRK1”.

Each compound was assayed on NUAK1.
CCC(=O)Nc1cccc(Oc2nc(Nc3ccc(N4CCN(C)CC4)cc3OC)ncc2Cl)c1 [WZ4003] was tested, and the Kinases covered was “NUAK1”.
CN1C(=O)c2ccccc2N(C)c2nc(Nc3cnn(C4CCNCC4)c3)ncc21 [XMD-17-51] was tested, and the Kinases covered was “NUAK1”.
With Cc1nc(Nc2cnn(C3CCNCC3)c2)nc2c1N(C)C(=O)c1cc3ccccc3cc1N2C [HTH-01-015] the Kinases covered was “NUAK1”.

The compounds below were run on PDGFRA.
With COc1cc2nccc(Nc3ccc(OCc4ccc(NC(C)=O)cc4)cc3)c2cc1OC [GW440135] the Kinases covered was “PDGFRA”.
In the case of Cn1ccc2ncnc(Oc3ccc(NC(=O)Nc4ccccc4)cc3)c21 [TPKI-69], the Kinases covered is reported as “PDGFRA”.
With Nc1ncnc2occ(-c3ccc(NC(=O)Nc4cc(C(F)(F)F)ccc4F)cc3)c12 [GW770249X] the Kinases covered was “PDGFRA”.
In the case of COc1cc2ncn(-c3cc(O[C@H](C)c4ccccc4Cl)c(C(N)=O)s3)c2cc1OC [GSK237701A], the Kinases covered is reported as “PDGFRA”.
With O=C(Nc1ccccc1)Nc1cccc(Oc2ccc3nccn3n2)c1 [TPKI-39] the Kinases covered was “PDGFRA”.
In the case of Cc1cnc(N)c(/C=C/c2cncc(C(=O)NCCc3ccc(Cl)cc3Cl)c2)c1 [GSK190937], the Kinases covered is reported as “PDGFRA”.

Each compound was assayed on PDGFRB.
With Cn1ccc2ncnc(Oc3ccc(NC(=O)Nc4ccccc4)cc3)c21 [TPKI-69] the Kinases covered was “PDGFRB”.
For COc1cc2ncn(-c3cc(O[C@H](C)c4ccccc4Cl)c(C(N)=O)s3)c2cc1OC [GSK237701A], the Kinases covered was “PDGFRB”.
In the case of CNS(=O)(=O)c1ccc(N(C)C)c(Nc2ncnc3cc(OC)c(OC)cc23)c1 [GSK114], the Kinases covered is reported as “PDGFRB”.
For Cc1ccc(NC(=O)Nc2ccccc2F)cc1-c1ccc(C(=O)Nc2ccncc2)cc1 [GSK1398477], the Kinases covered was “PDGFRB”.
For COc1cc2c(cc1OC)C(=C(Nc1ccccc1)c1cccc(CN)c1)C(=O)N2 [BIBF0846CL], the Kinases covered was “PDGFRB”.
For O=C(Nc1ccccc1)Nc1cccc(Oc2ccc3nccn3n2)c1 [TPKI-39], the Kinases covered was “PDGFRB”.
